Source: PubChem BioAssay AID1159580 (chemical genetic matrix, 2015)
The whole screen tested about 5,500 compounds, of which about 2,000 (36%) were called active. Another 18% or so got no clear call; they are omitted. Cut-off read from the data, not from the text of the source: active = normalized growth mostly below about 0.91 (no sharp cut-off); inconclusive = no clear call, values can overlap the other calls; inactive = mostly above about 0.92. The list shows a part of the results.

Experiment: chemical genetic growth profiling, strain panel (AID 1159580);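 note: tested at 20 µM; growth read once vehicle control cultures reached saturation at 30 °C; 1 = growth at the plate median or of vehicle wells; lower values mean less growth of the strain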
Conditions: growth OD

Measured: normalized growth

COc1ccc(-c2cc(C(F)F)nn2-c2ccc(S(N)(=O)=O)cc2)cc1F
inactive: S. cerevisiae deletion strains, locus YJR075W, strain HOC1, hits give low values 1.01 | S. cerevisiae deletion strains, locus YKL009W, strain mrt4, hits give low values 1.02 | S. cerevisiae deletion strains, locus YKL068W, hits give low values 1 | S. cerevisiae deletion strains, locus YKL085W, strain MDH1 (second series), hits give low values 1 | S. cerevisiae deletion strains, locus YKL085W, strain MDH1, hits give low values 1 | S. cerevisiae deletion strains, locus YKL160W, strain elf1, hits give low values 0.995 | S. cerevisiae deletion strains, locus YKL190W, strain CNB1, hits give low values 1 | S. cerevisiae deletion strains, locus YKR001C, strain vps1, hits give low values 1.01 | S. cerevisiae deletion strains, locus YKR026C, strain gcn3, hits give low values 1 | S. cerevisiae deletion strains, locus YKR091W, strain srl3, hits give low values 1.01 | S. cerevisiae deletion strains, locus YLL001W, strain dnm1, hits give low values 0.994 | S. cerevisiae deletion strains, locus YLL026W, hits give low values 1 | S. cerevisiae deletion strains, locus YLL041C, strain sdh2, hits give low values 1.01 | S. cerevisiae deletion strains, locus YLR027C, strain aat2, hits give low values 1 | S. cerevisiae deletion strains, locus YLR039C, strain RIC1, hits give low values 1.01 | S. cerevisiae deletion strains, locus YLR058C, strain SHM2, hits give low values 1.01 | S. cerevisiae deletion strains, locus YLR102C, strain apc9, hits give low values 1.01 | S. cerevisiae deletion strains, locus YLR113W, strain HOG1, hits give low values 1.05 | S. cerevisiae deletion strains, locus YLR221C, strain rsa3, hits give low values 1 | S. cerevisiae deletion strains, locus YLR258W, strain gsy2, hits give low values 1.01 | S. cerevisiae deletion strains, locus YLR262C, strain YPT6 (second series), hits give low values 1.01 | S. cerevisiae deletion strains, locus YLR262C, strain YPT6, hits give low values 0.992 | S. cerevisiae deletion strains, locus YLR268W, strain sec22, hits give low values 0.992 | S. cerevisiae deletion strains, locus YLR320W, strain mms22, hits give low values 0.962 | S. cerevisiae deletion strains, locus YLR330W, strain CHS5, hits give low values 1.01 | S. cerevisiae deletion strains, locus YLR342W, strain FKS1 (second series), hits give low values 1.08 | S. cerevisiae deletion strains, locus YLR342W, strain FKS1, hits give low values 0.991 | S. cerevisiae deletion strains, locus YLR357W, strain rsc2, hits give low values 0.995 | S. cerevisiae deletion strains, locus YLR370C, strain arc18, hits give low values 1.02 | S. cerevisiae deletion strains, locus YLR371W, strain rom2, hits give low values 1.03 | S. cerevisiae deletion strains, locus YLR384C, strain iki3, hits give low values 1 | S. cerevisiae deletion strains, locus YLR418C, strain cdc73, hits give low values 0.951 | S. cerevisiae deletion strains, locus YML016C, strain PPZ1, hits give low values 1 | S. cerevisiae deletion strains, locus YML032C, strain rad52, hits give low values 1.05 | S. cerevisiae deletion strains, locus YML120C, strain ndi1, hits give low values 0.999 | S. cerevisiae deletion strains, locus YML124C, strain tub3, hits give low values 1.01 | S. cerevisiae deletion strains, locus YMR058W, strain fet3, hits give low values 0.995 | S. cerevisiae deletion strains, locus YMR078C, strain ctf18, hits give low values 1.02 | S. cerevisiae deletion strains, locus YMR125W, strain sto1, hits give low values 1.02 | S. cerevisiae deletion strains, locus YMR129W, hits give low values 1.01 | S. cerevisiae deletion strains, locus YMR205C, strain PFK2, hits give low values 0.976 | S. cerevisiae deletion strains, locus YMR223W, strain ubp8, hits give low values 1.04 | S. cerevisiae deletion strains, locus YMR231W, strain pep5, hits give low values 1 | S. cerevisiae deletion strains, locus YMR263W, strain SAP30, hits give low values 0.996 | S. cerevisiae deletion strains, locus YMR307W, strain GAS1, hits give low values 1.04 | S. cerevisiae deletion strains, locus YNL067W, strain RPL9B, hits give low values 0.996 | S. cerevisiae deletion strains, locus YNL071W, strain lat1, hits give low values 0.996 | S. cerevisiae deletion strains, locus YNL128W, strain TEP1, hits give low values 1 | S. cerevisiae deletion strains, locus YNL153C, strain GIM3, hits give low values 0.982 | S. cerevisiae deletion strains, locus YNL183C, strain NPR1, hits give low values 1 | S. cerevisiae deletion strains, locus YNL209W, strain ssb2, hits give low values 1.01 | S. cerevisiae deletion strains, locus YNL233W, strain BNI4, hits give low values 1.01 | S. cerevisiae deletion strains, locus YNL248C, strain rpa49, hits give low values 0.996 | S. cerevisiae deletion strains, locus YNL250W, strain rad50, hits give low values 1.02 | S. cerevisiae deletion strains, locus YNL271C, strain bni1, hits give low values 1.02 | S. cerevisiae deletion strains, locus YNL298W, strain CLA4, hits give low values 1.02 | S. cerevisiae deletion strains, locus YNL307C, strain MCK1, hits give low values 1.03 | S. cerevisiae deletion strains, locus YNL322C, strain KRE1 (second series), hits give low values 1 | S. cerevisiae deletion strains, locus YNL322C, strain KRE1, hits give low values 1 | S. cerevisiae deletion strains, locus YNR049C, strain mso1, hits give low values 1.01 | S. cerevisiae deletion strains, locus YNR052C, strain pop2, hits give low values 1.03 | S. cerevisiae deletion strains, locus YOL006C, strain TOP1, hits give low values 1.02 | S. cerevisiae deletion strains, locus YOL012C, strain htz1 1.3 | S. cerevisiae deletion strains, locus YOL147C, strain pex11, hits give low values 1.01 | S. cerevisiae deletion strains, locus YOR001W, strain rrp6, hits give low values 1.01 | S. cerevisiae deletion strains, locus YOR061W, strain CKA2, hits give low values 1 | S. cerevisiae deletion strains, locus YOR069W, strain VPS5, hits give low values 1 | S. cerevisiae deletion strains, locus YOR070C, strain gyp1, hits give low values 1 | S. cerevisiae deletion strains, locus YOR080W, strain dia2, hits give low values 0.99 | S. cerevisiae deletion strains, locus YOR083W, strain WHI5, hits give low values 0.989 | S. cerevisiae deletion strains, locus YOR106W, strain vam3, hits give low values 0.993 | S. cerevisiae deletion strains, locus YOR136W, strain idh2, hits give low values 1.02 | S. cerevisiae deletion strains, locus YOR144C, strain elg1, hits give low values 1.01 | S. cerevisiae deletion strains, locus YOR184W, strain ser1, hits give low values 1.05 | S. cerevisiae deletion strains, locus YOR231W, strain MKK1, hits give low values 1.04 | S. cerevisiae deletion strains, locus YOR265W, strain rbl2, hits give low values 1.01 | S. cerevisiae deletion strains, locus YOR270C, strain vph1, hits give low values 0.976 | S. cerevisiae deletion strains, locus YOR290C, strain snf2, hits give low values 1.01 | S. cerevisiae deletion strains, locus YOR316C, strain cot1, hits give low values 1.01 | S. cerevisiae deletion strains, locus YPL051W, strain arl3, hits give low values 0.991 | S. cerevisiae deletion strains, locus YPL055C, strain LGE1, hits give low values 0.97 | S. cerevisiae deletion strains, locus YPL078C, strain atp4, hits give low values 0.998 | S. cerevisiae deletion strains, locus YPL106C, strain sse1, hits give low values 0.993 | S. cerevisiae deletion strains, locus YPL240C, strain hsp82, hits give low values 0.99 | S. cerevisiae deletion strains, locus YPL241C, strain CIN2, hits give low values 0.999 | S. cerevisiae deletion strains, locus YPL256C, strain CLN2, hits give low values 1.09 | S. cerevisiae deletion strains, locus YPR119W, strain clb2, hits give low values 1 | S. cerevisiae deletion strains, locus YPR141C, strain kar3, hits give low values 1.01 | S. cerevisiae deletion strains, locus YPR163C, strain tif3, hits give low values 1 | S. cerevisiae deletion strains, locus YPR167C, strain met16, hits give low values 1.01 | S. cerevisiae deletion strains, strain wtn01, hits give low values 1.02 | S. cerevisiae strains, strain wild type, hits give low values 1.01
